Drawing on PubChem BioAssay (NCATS), this text covers Potency, outcome and activity, negative = inhibition for 22 molecules.

Molecules are shown by their SMILES. Records with an inconclusive call do not appear. Values without a mark were called inactive. The source made the active and inactive calls. Unless noted, the call rests on the fitted dose curve; in most records, active means well fitted curve in the direction sought with a large enough effect; inconclusive means small, poorly fitted or top-dose-only effect, or another doubt; inactive means no such curve, though single readings can be large; an effect the other way counts as inactive or inconclusive.

Assay [1] addresses Cytochrome P450 2D6 (Homo sapiens) (UniProt P10635). The assay can be described thus: qHTS Assay for Inhibitors and Substrates of Cytochrome P450 2D6 (AID 891). Further: nearly all actives have a fitted effect of over 60% in size. Further: potency means the concentration at half of the fitted maximal effect. A digest of the protocol: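 Luminescent read-out of luciferin formed by 5 nM human CYP2D6 demethylating 30 uM Luciferin-ME EGE (Km level) over 60 min at room temperature after NADPH regeneration addition. Data normalized to full inhibition by 1.43 uM quinidine.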

Assay [2] addresses Cytochrome P450 3A4 (Homo sapiens) (UniProt P08684). As to the kind of experiment: qHTS Assay for Inhibitors and Substrates of Cytochrome P450 3A4 (AID 884). Further: nearly all actives have a fitted effect of over 50% in size. Further: potency means the concentration at half of the fitted maximal effect. The method, boiled down: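 Luminescent readout of luciferin produced by CYP3A4 (20 nM) dealkylation of Luciferin-PPXE, 25 uM (its KM). NADPH-driven reaction ran 60 min at RT after 10 min compound preincubation; data scaled to 57 uM ketoconazole as 100% inhibition.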
In general terms: Quantitative high-throughput screening tests each substance at several concentrations.

Assay [3] has as its target ATP-dependent 6-phosphofructokinase (Trypanosoma brucei brucei) (UniProt O15648). As to the kind of experiment: qHTS Assay to Find Inhibitors of T. brucei phosphofructokinase: hit validation (AID 492961).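 Further: luminescence reports ADP formed as PFK phosphorylates fructose-6-phosphate with ATP; on the % scale 0 is the no-effect control and ±100 the full control effect.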 A digest of the protocol: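 Compounds titrated; %activity normalized to 0x and 1x enzyme controls, curve-fitted. Readout: ADP-Glo luminescence after 45 min room-temperature reaction of 1.25 nM PFK, 0.1 mM ATP, 0.5 mM F6P, pH 8.0.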

Assay [4] in a line: qHTS profiling for inhibitors of Plasmodium falciparum proliferation (AID 504749). Further: nearly all actives have a fitted effect of over 60% in size. Further: potency means the concentration at half of the fitted maximal effect.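 On activity, negative = inhibition: 0% = DMSO vehicle and full inhibition = artemisinin control.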 To be noted: P. falciparum in erythrocytes, SYBR Green DNA, 72 h, at 28.7 µM (top of the series). A digest of the protocol: (§1)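 SYBR Green fluorescence (ex 485 nm, em 535 nm) reports parasite DNA after 72 h compound exposure of infected red cells at 0.3% parasitemia, 2.5% hematocrit; signal normalized to 0.29 uM artemisinin and vehicle wells.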

Assay [5] has as its system 7G8. The assay is described as above. To be noted: P. falciparum in erythrocytes, SYBR Green DNA, 72 h; series mostly up to 28.7 µM. A digest of the protocol:
as §1

Assay [6] relates to ATS189. Described as above. To be noted: P. falciparum in erythrocytes, SYBR Green DNA, 72 h; series mostly up to 28.7 µM. The method, boiled down:
as §1

In assay [7] the test system is CP185. The assay is described as above. To be noted: P. falciparum in erythrocytes, SYBR Green DNA, 72 h; series mostly up to 28.7 µM. A digest of the protocol:
as §1

The subject of assay [8] is CP192. The assay is described as above. To be noted: P. falciparum in erythrocytes, SYBR Green DNA, 72 h; series mostly up to 28.7 µM. The method, boiled down: as §1
Assay [9] deals with CP201. Described as above. As to conditions: P. falciparum in erythrocytes, SYBR Green DNA, 72 h; series mostly up to 28.7 µM. The method, boiled down: as §1
Assay [10] concerns CP238. The assay is described as above. As to conditions: P. falciparum in erythrocytes, SYBR Green DNA, 72 h; series mostly up to 28.7 µM. A digest of the protocol:
as §1

Assay [11] has as its system CP247. The description is as above. To be noted: P. falciparum in erythrocytes, SYBR Green DNA, 72 h; series mostly up to 28.7 µM. A digest of the protocol:
as §1

Assay [12] deals with CP252. The description is as above. To be noted: P. falciparum in erythrocytes, SYBR Green DNA, 72 h; series mostly up to 28.7 µM. A digest of the protocol: as §1
Assay [13] has as its system CP265. Described as above. As to conditions: P. falciparum in erythrocytes, SYBR Green DNA, 72 h; series mostly up to 28.7 µM. The method, boiled down: as §1
Assay [14] concerns CP329. The description is as above. To be noted: P. falciparum in erythrocytes, SYBR Green DNA, 72 h; series mostly up to 28.7 µM. The method, boiled down: as §1
Assay [15] concerns HB3. Described as above. As to conditions: P. falciparum in erythrocytes, SYBR Green DNA, 72 h; series mostly up to 28.7 µM. A digest of the protocol:
as §1

Assay [16] has as its system PAD. Described as above. To be noted: P. falciparum in erythrocytes, SYBR Green DNA, 72 h; series mostly up to 28.7 µM. A digest of the protocol: as §1
The test system of assay [17] is SC27B. The assay is described as above. As to conditions: P. falciparum in erythrocytes, SYBR Green DNA, 72 h; series mostly up to 28.7 µM. The method, boiled down:
as §1

In assay [18] the test system is W2. Described as above. To be noted: P. falciparum in erythrocytes, SYBR Green DNA, 72 h; series mostly up to 28.7 µM. A digest of the protocol: as §1
The nature of assay [19]: qHTS Assay for Identification of Small Molecule Antagonists for NFkB Signaling Pathway (AID 895; active means well fitted inhibition curve with a large enough effect in the signal ratio, with a control signal flat, not every such curve was filed as active; the % refers to the signal ratio; further: potency means the concentration at half of the fitted maximal effect). A digest of the protocol: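 ME-180 NFkB-bla cells (beta-lactamase under NFkB response element), plated overnight, treated with compound then 10 pM TNF alpha (about EC50) for 5 hrs at 37 C. LiveBLAzer FRET read at 460/530 nm emission, 405 nm excitation.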
Assay [20] has as its target Muscarinic acetylcholine receptor M1 (Rattus norvegicus) (UniProt P08482). As to the kind of experiment: qHTS Assay for Antagonists of Acetylcholine Muscarinic M1 Receptor: Kinetic Measurement of Intracellular Calcium Response (AID 943).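 Further: Fluo-4 calcium signal as peak divided by basal fluorescence over 4 min; nearly all actives have a fitted effect of over 75% in size.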 A digest of the protocol:
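Quantitative HTS in CHO-M1 (rat receptor) cells: 10 min compound exposure ahead of 100 nM carbachol, Fluo-4 fluorescence followed 4 min, value expressed as peak-to-basal ratio.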

Sequence of Cytochrome P450 2D6 (Homo sapiens) (P10635 whole entry, looked up): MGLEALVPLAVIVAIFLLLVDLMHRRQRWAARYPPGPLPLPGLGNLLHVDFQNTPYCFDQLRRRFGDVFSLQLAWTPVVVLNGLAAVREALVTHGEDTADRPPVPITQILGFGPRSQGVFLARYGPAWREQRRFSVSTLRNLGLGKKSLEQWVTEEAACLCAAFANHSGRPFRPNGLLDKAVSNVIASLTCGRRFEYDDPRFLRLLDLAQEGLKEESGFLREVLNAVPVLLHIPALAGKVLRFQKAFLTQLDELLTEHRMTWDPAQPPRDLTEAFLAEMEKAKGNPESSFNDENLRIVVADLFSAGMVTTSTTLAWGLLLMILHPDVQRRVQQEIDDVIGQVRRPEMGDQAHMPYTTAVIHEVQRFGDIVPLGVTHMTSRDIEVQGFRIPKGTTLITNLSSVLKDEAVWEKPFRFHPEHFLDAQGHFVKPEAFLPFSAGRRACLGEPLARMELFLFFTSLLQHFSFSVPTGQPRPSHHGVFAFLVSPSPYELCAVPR
Sequence of Cytochrome P450 3A4 (Homo sapiens) (P08684 whole entry, looked up): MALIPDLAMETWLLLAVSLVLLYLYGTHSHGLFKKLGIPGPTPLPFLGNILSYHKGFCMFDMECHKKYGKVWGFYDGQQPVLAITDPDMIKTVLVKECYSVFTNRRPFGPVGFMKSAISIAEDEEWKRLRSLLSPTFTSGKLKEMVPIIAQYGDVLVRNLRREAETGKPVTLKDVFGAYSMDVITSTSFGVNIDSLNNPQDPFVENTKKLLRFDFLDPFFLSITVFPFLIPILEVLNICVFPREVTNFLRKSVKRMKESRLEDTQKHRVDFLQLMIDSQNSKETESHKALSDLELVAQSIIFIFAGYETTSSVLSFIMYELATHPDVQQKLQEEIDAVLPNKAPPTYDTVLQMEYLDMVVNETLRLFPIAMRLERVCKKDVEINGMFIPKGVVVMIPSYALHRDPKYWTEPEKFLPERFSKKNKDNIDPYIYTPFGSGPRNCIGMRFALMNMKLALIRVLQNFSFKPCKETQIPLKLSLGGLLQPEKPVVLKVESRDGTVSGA
Sequence of Muscarinic acetylcholine receptor M1 (Rattus norvegicus) (P08482 whole entry, looked up): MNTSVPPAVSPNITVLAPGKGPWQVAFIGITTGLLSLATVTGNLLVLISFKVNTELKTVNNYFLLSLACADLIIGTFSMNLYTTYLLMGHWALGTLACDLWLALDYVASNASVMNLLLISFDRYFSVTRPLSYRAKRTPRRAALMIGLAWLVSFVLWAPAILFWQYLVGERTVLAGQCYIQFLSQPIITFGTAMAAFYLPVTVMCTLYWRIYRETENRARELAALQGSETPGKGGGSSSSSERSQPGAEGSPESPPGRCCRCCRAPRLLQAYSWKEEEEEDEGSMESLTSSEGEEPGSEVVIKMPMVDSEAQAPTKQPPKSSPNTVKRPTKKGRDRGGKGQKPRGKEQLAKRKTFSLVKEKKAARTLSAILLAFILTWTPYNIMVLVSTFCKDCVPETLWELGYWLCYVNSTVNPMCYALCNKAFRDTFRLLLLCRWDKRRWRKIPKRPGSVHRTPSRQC
Sequence of ATP-dependent 6-phosphofructokinase (Trypanosoma brucei brucei) (O15648 whole entry, looked up): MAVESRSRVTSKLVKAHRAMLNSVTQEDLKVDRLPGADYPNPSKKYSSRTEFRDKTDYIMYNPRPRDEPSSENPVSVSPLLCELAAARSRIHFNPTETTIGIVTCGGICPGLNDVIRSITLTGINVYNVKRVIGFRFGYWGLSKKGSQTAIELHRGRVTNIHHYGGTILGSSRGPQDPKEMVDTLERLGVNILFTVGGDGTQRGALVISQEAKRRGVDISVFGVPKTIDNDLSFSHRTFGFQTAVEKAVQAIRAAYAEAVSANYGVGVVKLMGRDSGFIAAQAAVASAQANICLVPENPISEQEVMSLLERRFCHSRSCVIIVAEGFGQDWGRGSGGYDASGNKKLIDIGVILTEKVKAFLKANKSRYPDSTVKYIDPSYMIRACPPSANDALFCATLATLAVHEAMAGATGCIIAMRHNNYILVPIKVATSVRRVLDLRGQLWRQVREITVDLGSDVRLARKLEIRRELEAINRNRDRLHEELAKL

In the case of `COc1ccc(-c2csc3c2[N+]2=CCC=C2C3=O)cc1`, in [1], the Potency was 3.16 µM (active).
As to `CN(C)CCCN1c2ccc(O)cc2Sc2ccc(Cl)cc21`, the Potency in [1] was 0.126 µM (active).
With `C[C@H]1CC(C)(C)C[C@@](OCCN2CCCCC2)(c2ccccc2)C1`, the Potency in assay [1] was 0.631 µM (active).
On the same count and under the same terms, the figure for `CN(Cc1ccccc1)Cn1ccnc1` is 0.794 µM (active).
The same measure, in the same setting: the figure for `CCNc1ncc2nc(CCc3ccccc3)c(=O)n(-c3ccc(OC)cc3)c2n1` is 0.251 µM (active); for `Oc1ccc(CNCc2ccccc2)c2cccnc12` it is 1.58 µM (active).
Turning to `CN1CCN(c2ncc3nc(-c4ccc(Cl)cc4)c(=O)n(C4CC4)c3n2)CC1`, the Potency result in assay [2] was “inactive”.
Consider `CCc1ccc2c(c1)N(C[C@H](C)CN(C)C)c1ccccc1S2`, for which, in [3], the molecule was called inactive. For the same molecule, the activity, negative = inhibition in assay [4] (parasite line A) was -23.4%; in assay [4] (parasite line B), -17.5%. Besides, the Potency in assay [5] was 10 µM (active); in assay [18] it was 7.57 µM (active). Further, the Potency result in assay [6], in assay [7], in assay [8], in [9], in [10] and in assay [11] was “inactive” each time. Also, the Potency result in assay [12], in [13], in [14], in assay [15], in [16] and in [17] was “inactive” throughout.
Consider `NNC(=O)CCSc1ccccc1`, for which the Potency in [2] was 3.98 µM (active).
`OC[C@H](S)CS`: the result in assay [3] was inactive. In addition, the activity, negative = inhibition in assay [4] (parasite line A) is -3.06%. Moreover, the values for the Potency in assay [5], in assay [15] and in assay [18] were 0.891 µM (active), 2 µM (active) and 2.39 µM (active), respectively. The Potency result in [6], in assay [7], in assay [8], in assay [9], in [10] and in [11] was “inactive” each time. The Potency entry in assay [12], in assay [13], in [14], in assay [16] and in assay [17] was “inactive” throughout.
Take `CSc1nc(N)c2ncn([C@@H]3O[C@@H](COP(=O)(O)OP(=O)(O)OP(=O)(O)O)[C@@H](O)[C@H]3O)c2n1`: the Potency result in assay [2] and in assay [1] was “inactive” in each case.
Consider `COc1cc2c(cc1OC)[C@H](c1ccccc1)CN(C)CC2`, for which the Potency entry in assay [2] and in assay [19] was “inactive” throughout.
In the case of `Cc1nnc(SCC2=C(C(=O)O)N3C(=O)[C@@H](NC(=O)Cn4cnnn4)[C@@H]3SC2)s1`, the Potency result in [20] is “inactive”.
For `N=c1ccn2c(n1)O[C@@H]1[C@@H](O)[C@H](CO)O[C@H]12`, the Potency result in assay [2] is “inactive”.
Regarding `Cc1ccccc1N1CCN(S(=O)(=O)C[C@@]23CC[C@H](C[C@H]2NC(=O)[C@@H](N)CCS(C)(=O)=O)C3(C)C)CC1`, the Potency entry in assay [19] and in assay [20] was “inactive” each time.
`C[C@@H](Cc1ccccc1)Nc1ncnc2c1ncn2[C@@H]1O[C@@H](CO)[C@H](O)[C@@H]1O`: the Potency in [19] is 3.98 µM (active).
With `CC(C)[C@@H]1NC(=O)[C@H](CCCCN)NC(=O)[C@H](Cc2c[nH]c3ccccc23)NC(=O)[C@H](Cc2ccc(O)cc2)NC(=O)[C@H](C)N(C)C(=O)[C@H](Cc2ccccc2)NC1=O`, in [2], the Potency is 3.98 µM (active).
On the same count and under the same terms, the figure for `O=C1O/C(=C\Br)CC[C@@H]1c1cccc2ccccc12` is 3.98 µM (active).
On the same count and under the same terms, the result for `Cc1cc(O)c(C(C)C)cc1C1(c2cc(C(C)C)c(O)cc2C)OC(=O)c2ccccc21` reads 1.58 µM (active).
Consider `CN1CCc2cc(Cl)c(O)cc2[C@H](c2ccccc2)C1`, for which, in assay [2], the Potency entry was “inactive”. In addition, the Potency in assay [1] was 0.631 µM (active).
With `O=C(O)/C=C\c1cnc[nH]1`, the Potency entry in [20] was “inactive”.
Regarding `Oc1ccc([C@@H]2CNCCc3c2cc(O)c(O)c3Cl)cc1`, the Potency in assay [1] is 3.16 µM (active).
